Measured values taken from PubChem BioAssay (NCATS).
Results filed as inconclusive are left out. Calls of active or inactive are those of the source. The call rests on the fitted dose curve; in most records, active means well fitted inhibition curve with a large enough effect; inconclusive means small, poorly fitted or top-dose-only effect; inactive means flat fitted curve, though single readings scatter.

target: Calcium and integrin-binding protein 1 (Homo sapiens) (UniProt Q99828); assay: Primary qHTS for Identification of Calcium Integrin Binding Protein 1 (CIB1) Competitor (AID 1508620); details: CIB1-GST / FITC-alphaIIb peptide fluorescence polarization; series mostly up to 114 µM; activity change, negative = inhibition: at the top concentration;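 on activity change, negative = inhibition: GST tagged CIB1 binding a fluorescein labelled alphaIIb integrin peptide tracer; top concentration of the series differs between compounds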
Sequence (Q99828 whole entry, looked up): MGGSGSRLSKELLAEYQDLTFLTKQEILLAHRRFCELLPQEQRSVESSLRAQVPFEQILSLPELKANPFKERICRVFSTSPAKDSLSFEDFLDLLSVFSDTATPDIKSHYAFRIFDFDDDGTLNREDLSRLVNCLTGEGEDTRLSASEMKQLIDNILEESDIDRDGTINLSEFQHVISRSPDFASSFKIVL
Description: Assay Provider: Ulhas P. Naik, PhD Sidney Kimmel Medical College Thomas Jefferson University, Philadelphia, PA Primary function of platelets is to maintain hemostasis. At the site of vascular injury, platelets adhere to adhesive proteins such as collagen and von Willebrand factor. Adherent platelets are activated and generate soluble platelet agonists such as thrombin, ADP and thromboxane A2. Following exposure of circulating platelets to these agonists, results in platelet shape change, granule secretion and activation of platelet integrin alphaIIb-beta3. Ligand binding to activated integrin alphaIIb-beta3 triggers outside-in signaling, leading to platelet aggregation, stabilization of platelet plug, and clot retraction. Upon atherosclerotic plaque rupture also causes platelet plug formation, which underlies a number of cardiovascular diseases such as myocardial infraction and stroke. A number of anti-platelet drugs such as aspirin, clopidogrel, prasugrel, vorapaxar, and eptifibatide are currently available to prevent the thrombotic complications. However, these anti-platelet agents have several limitations including inherent variability in individual responses, developing resistance, and serious bleeding side effects. For these reasons they are not suitable for long-term protection. Based on the experiences with current anti-platelet drugs, it appears that the most useful therapeutic approach is to intersect the secondary responses such as integrin outside-in signaling or recruitment of platelets by TxA2 and secreted ADP. Compounds, which can largely preserve the primary hemostatic function of platelets but inhibit secondary response will be most desired therapeutic agents for treatment of cardiovascular disease. CIB1 is a calcium integrin binding protein, which specifically interact with the alphaIIb subunit of integrin alphaIIb-beta3. Binding of CIB1 to alphaIIb regulates the outside-in signaling in platelets, which is needed for thrombus stabilization and thrombus growth. […] Therefore, we propose that discovery of a small molecule that can prevent the association of CIB1 and alphaIIb-beta3 will be a potential anti-platelet agent that can block the thrombus formation without undue effect on hemostasis. Reference: [1] Naik MU, Nigam A, Manrai P, et al. CIB1 deficiency results in impaired thrombosis: the potential role of CIB1 in outside-in signaling through integrin alpha IIb beta 3. J Thromb Haemost.
PROTOCOL TABLES SEQUENCE No. (1, 2, 3, etc.); […] (e.g., Cells, Incubation, Reagent, etc.); VALUE and DESCRIPTION. 1; Reagent; 3 uL; Protein or buffer (4/3x) 2; Compound; 46 nL; Control inhibitor / compound library 3; Time; 15 min; Room temperature incubation 4; Reagent; 1 uL; Fluorescent labeled peptide (4x) 5; Time; 1000 rpm; Centrifuge 6; Time; 15 min; Room temperature incubation 7; Detection; Ex 480/ Em 540; ViewLux Fluorescence Read NOTES (numbers refer to sequence above) 1; Protein Mixture: C1B1-GST (final concentrations of 1 uM). […] 3; Room temperature incubation. 4; Fluorescent Labeled Peptide: FITC-aIIb (final concentration of 100 nM). Sequence of alphaIIb peptide: Acetyl-[…]-FITC (purity is 95.83%). 5; Centrifuge 1000 rpm (164 g) for 15 seconds. 6; Room temperature incubation. 7; ViewLux Fluorescent Polization Read: excitation = 480(20) / emission = 540(25) S and P; FITC Dichroic mirror.
On the % scale 0 is the no-effect control and ±100 the full control effect; potency means the concentration at half of the fitted maximal effect.

Row | Compound | activity change, negative = inhibition | Potency
1 | CC(=O)OC[C@]12[C@H](OC(C)=O)C(=O)[C@@H]3[C@@H](O)[C@@]14O[C@@]3(C)COC(=O)c1cccnc1[C@@H](C)[C@H](C)C(=O)O[C@@H]([C@H](OC(C)=O)[C@@H]2OC(C)=O)[C@]4(C)O | 0.157% [at 30.2 µM] (inactive) | 
2 | CN1C(=O)N(c2ccc(C#N)c(C(F)(F)F)c2)C(=O)[C@@]1(CO)c1ccccc1 | -3.53% (inactive) | 
3 | C[C@]12CC[C@H](O)C[C@H]1CC[C@@H]1[C@@H]2[C@H](O)C[C@]2(C)[C@@H](c3ccc(=O)oc3)CC[C@]12O | 3.82% (inactive) | 
4 | C=C1C(=O)CC2OC2(C)CC2OC(=O)C(=C)C2C(O)C1OC(=O)/C(C)=C\C (stereo not given) | -16.7% [at 57.7 µM] (inactive) | 
5 | CN1CCc2cc3c(cc2C1C1OC(=O)c2c1ccc1c2OCO1)OCO3 (stereo not given) | 3.86% [at 57.7 µM] (inactive) | 
6 | C=C(C)[C@@]12O[C@@H]1[C@@]1(C)C(=CC2=O)CC[C@@H](OC(C)=O)[C@@H]1C | 0.703% (inactive) | 
7 | C[C@@H]1Cc2c(Cl)cc(C(=O)N[C@@H](Cc3ccccc3)C(=O)O)c(O)c2C(=O)O1 | 2.53% [at 57.7 µM] (inactive) | 
8 | O=C(N[C@H]1CN2CCC1CC2)c1cc2cccc(Cl)c2s1 | -6.41% (inactive) | 
9 | CO/C1=C\C(C)=C\[C@@H](C)[C@@H](O)[C@@H](C)C/C(C)=C/C=C/[C@H](OC)[C@@H]([C@@H](C)[C@@H](O)[C@H](C)[C@@]2(O)C[C@@H](O)[C@H](C)[C@@H](C(C)C)O2)OC1=O | 3.19% [at 30.2 µM] (inactive) | 
10 | COc1cc(O)c2c(c1)CCC[C@@H](O)[C@H](O)C(=O)/C=C\C[C@H](C)OC2=O | -10.7% [at 57.7 µM] (inactive) | 
11 | CC[C@@H]1C[C@H]2CC[C@H](O2)[C@H](C)C(=O)O[C@@H](C)C[C@@H]2CC[C@@H](O2)[C@@H](C)C(=O)O[C@H](CC)C[C@H]2CC[C@H](O2)[C@H](C)C(=O)O[C@@H](C)C[C@@H]2CC[C@@H](O2)[C@@H](C)C(=O)O1 | -8.45% [at 30.2 µM] (inactive) | 
12 | Cc1sc2c(c1C)C(c1ccc(Cl)cc1)=N[C@@H](CC(N)=O)c1nnc(C)n1-2 | 5.11% (inactive) | 
13 | N#Cc1ccccc1-c1cc(-c2ccccn2)cn(-c2ccccc2)c1=O | -0.784% (inactive) | 
14 | COC1C=CC23c4cc5c(cc4COC2(O)CN(C)C3C1)OCO5 (stereo not given) | -1.15% [at 57.7 µM] (inactive) | 
15 | CN(C(=O)CN1C(=O)COc2cc(Cl)c(Cl)cc21)[C@@H](CN1CCCC1)c1ccc(-c2cccc(C(N)=O)c2)cc1 | 8.84% (inactive) | 
16 | CC(=O)C1CCC2C3CCC4C[C@@H](O)CCC4(C)C3CCC12C (stereo not given in full) | 4.12% (inactive) | 
17 | CN1C(=O)CN=C(c2ccccc2Cl)c2cc(Cl)ccc21 | -2.5% (inactive) | 
18 | CC(=O)NCCCOc1ccc(C(=O)N2CCC(N3C(=O)CCc4ccccc43)CC2)cc1 | -2.23% (inactive) | 
19 | C=C1[C@@H](C)[C@H]2[C@H](Cc3ccccc3)NC(=O)[C@]23OC(=O)/C=C/C(=O)CCC[C@@H](C)C/C=C/[C@H]3[C@@H]1O |  | 20 µM (active)
20 | N#Cc1cn([C@@H]2O[C@H](CO)[C@H](O)[C@@H]2O)c2ncnc(N)c12 | -3.18% (inactive) | 

Row | Compound | activity change, negative = inhibition | Potency
21 | COc1ccc2c3c([nH]c2c1)C(C=C(C)C)N1C(=O)C2CCCN2C(=O)C1C3 (stereo not given) | 3.03% [at 57.7 µM] (inactive) | 
22 | Cc1ncc(OC[C@@]2(c3cccc(F)c3)C[C@H]2C(=O)Nc2ccc(F)cn2)c(C)n1 | -2.88% [at 57.7 µM] (inactive) | 
23 | CC1(C)C(=O)N(c2ccc(C#N)c(C(F)(F)F)c2)C(=O)N1CCCCO | -6.58% (inactive) | 
24 | OC(CNc1ccccc1)Cn1c2ccc(Br)cc2c2cc(Br)ccc21 (stereo not given) | -0.174% (inactive) | 
25 | CS[C@]1(CO)C(=O)N2[C@H]3C(=CC=C[C@@H]3O)C[C@@]2(SC)C(=O)N1C | -0.162% [at 57.7 µM] (inactive) | 
26 | CC(C)[C@H]1OC(=O)[C@H](Cc2ccccc2)N(C)C(=O)[C@@H](C(C)C)OC(=O)[C@H](Cc2ccccc2)N(C)C(=O)[C@@H](C(C)C)OC(=O)[C@H](Cc2ccccc2)N(C)C1=O | -9.02% [at 30.2 µM] (inactive) | 
27 | CCCCCn1cc(C(=O)c2cccc3ccccc23)c2ccccc21 | 2.16% (inactive) | 
28 | COc1ccc(CC2C(=O)NC(C)C(=O)N(C)C3Cc4ccc(cc4)Oc4cc(ccc4OC4OC(CO)C(O)C(O)C4O)CC(C(=O)NC(C)C(=O)NC(CCC(=O)O)C(=O)N2C)N(C)C3=O)cc1 (stereo not given) | 1.18% [at 30.2 µM] (inactive) | 
29 | Oc1ccc2c(c1)C13CCCC[C@H]1[C@@H](C2)N(CC1CCC1)CC3 | -2.47% (inactive) | 
30 | Cc1ccc(-n2nccn2)c(C(=O)N2CCN(c3nc4cc(Cl)ccc4o3)CCC2C)c1 (stereo not given) | 0% (inactive) | 
31 | CC(=O)O[C@H]1C[C@]2(O)[C@@H]3CC[C@@H]4C[C@@H](O)CC[C@]4(C)[C@H]3CC[C@]2(C)[C@H]1c1ccc(=O)oc1 | -2.9% (inactive) | 
32 | Cc1c(Cl)c(OCC(=O)N2CCN(C)CC2)nc2sc(C(=O)NC3CC3)c(N)c12 | 0.0262% (inactive) | 
33 | COC(=O)C1=COC(C)C2CN3CCC4(C(=O)Nc5ccccc54)C3CC12 (stereo not given) | 0.702% [at 57.7 µM] (inactive) | 
34 | CCOC(=O)C1(CCc2ccccc2)CCN(Cc2ccc(NC(C)=O)cc2)CC1 | 3.98% (inactive) | 
35 | COC1CC(O[C@H]2CC[C@]3(C)C4CC[C@]5(C)[C@@H](C6=CC(=O)OC6)[C@@H](OC(C)=O)C[C@]5(O)C4CC[C@@H]3C2)OC(C)C1O[C@@H]1O[C@H](CO)[C@@H](O)[C@H](O)[C@H]1O (stereo not given in full) | 2.06% [at 30.2 µM] (inactive) | 
36 | C1=C(c2cnc[nH]2)c2ccsc2CC1 | -7.58% (inactive) | 
37 | NC(=O)c1ncn2c1CN=C(c1ccccc1Br)c1cc(F)ccc1-2 | 0.0492% (inactive) | 
38 | CCCCCn1cc(C(=O)Cc2ccccc2OC)c2ccccc21 | -8.18% (inactive) | 
39 | COC(=O)C12C(=O)C(C)(O)C(=O)C1(C)C(C)=CC1C3(C=O)CCC(OC(C)=O)C(C)(C)C3CCC12C (stereo not given) | 5.43% [at 57.7 µM] (inactive) | 
40 | C[C@@H]1CCC/C=C/[C@H]2C[C@@H](O)C[C@@H]2[C@@H](O)/C=C/C(=O)O1 | -1.48% (inactive) | 
